Screening results (PubChem BioAssay)
This is a sample that favours compounds with a hit; in the whole collection about 3% have one here.
MITF TRPM1 HTS: activators of MITF-driven TRPM1 promoter activity in SK-MEL-5 cells; SK-MEL-5 TRPM1-promoter luciferase, 24 h; % of positive control, neutral wells = 0; AID 588334; 300,000 tested, 0.75% active; activation, % at 12.5 µM;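 active means mean activation of at least 80% with every replicate also reaching 80%; inconclusive means mean reaches 80% but some replicate falls short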;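 further: 0% = neutral control wells and 100% = parthenolide positive control wells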
Wnt act: Wnt/beta-catenin pathway activation; Wnt/beta-catenin reporter cell assay, activator, plate reader; activation, % at 9.35 µM; 300,000 tested, 1.2% active; in the data active means activation above about 30%, passing the limit was not always enough; inconclusive means no clear call, values can overlap the other calls;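 further: 0% = neutral control wells and 100% = positive control wells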
esBAF inh: inhibitors of esBAF chromatin remodeling in mouse ES cells | Bmi1-luciferase knock-in reporter, 24 h; 100% = twice the neutral-well signal | reporter increase, % at 12.5 µM | 350,000 tested, 2% active | AID 602393; in the data active means activation above about 40%; inconclusive means no clear call, values can overlap the other calls;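 further: 0% = median of the plate's neutral control wells and 100% = double that signal; a rise in the Bmi1 reporter signal indicates esBAF inhibition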
Statin myotox sup: protects C2C12 myotubes from simvastatin toxicity. rescue of ATP level, % at 7.49 µM. 330,000 tested, 0.78% active. ATP luminescence, 48 h; scaled: DMSO 0, geranylgeraniol control 100. AID 602340;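 active means mean ATP rescue above about 67%, or every replicate alone reaching that limit, limit read from the data, passing the limit was not always enough; inconclusive means no clear call, values can overlap the other calls; inactive means mean under the limit and some replicate under it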;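 further: myotubes were challenged with 10 µM simvastatin during compound exposure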
Ring1 derepress: esBAF inhibition confirmed by Ring1 de-repression | shares compounds with esBAF inh | mouse ESC E14, Ring1 mRNA RT-qPCR fold change | fold change at 33 µM | 550 tested, under 10 active | AID 743176;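 active means Ring1 gene expression raised more than 2-fold over untreated cells in both replicates at either tested dose; inconclusive means only one replicate above 2-fold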;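 further: Ring1 transcript normalised to actin housekeeping signal by TaqMan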
esBAF Fgf4 qPCR: confirmation of esBAF inhibitors: Fgf4 repression in mouse ESCs; shares compounds with esBAF inh; mouse ESC E14, Fgf4 mRNA qPCR fold change; hits give low values; Fgf4 expression fold change at 33 µM; 550 tested, 4% active; AID 743177;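 active means Fgf4 expression under 0.8 fold of control in both repeat measurements at one or both tested doses; inconclusive means under 0.8 fold in just a single repeat measurement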;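 further: Fgf4 transcript normalised to actin in duplex TaqMan qPCR; cells exposed to compound for 24 h before lysis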
esBAF Bmi1 qPCR: esBAF inhibition confirmed by Bmi1 de-repression | AID 743180 | fold change at 33 µM | mouse ESE14 ES cells, Bmi1 mRNA qPCR fold; hits give high values | 550 tested, under 10 active | shares compounds with esBAF inh;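 active means Bmi1 expression fold change above 6 at either tested concentration, seen in replicate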;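 further: higher fold means more Bmi1 de-repression and stronger esBAF inhibition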
A549 cytotox: cytotoxicity in A549 cells | shares compounds with esBAF inh | plate reader | cell viability change % (negative = cytotoxic), % at 25 µM, hits read low | 550 tested, under 10 active; call rule not given here
HepG2 tox SP: HepG2 cell cytotoxicity at single point; plate reader; hits give low values; 550 tested, 4% active; activity change, negative = inhibition, % at 25 µM; shares compounds with esBAF inh; in the data active means activity change below about -50%
HEK293 cytotox SP: kills or reduces viability of HEK293 cells; activity change, negative = inhibition, % at 25 µM, hits read low; 550 tested, 3% active; shares compounds with esBAF inh; HEK293 cytotoxicity, plate reader; in the data active means activity change below about -38%, passing the limit was not always enough
Active calls of the source: *; u = inconclusive; x = not tested or not shown.

SMILES | MITF TRPM1 HTS | Wnt act | esBAF inh | Statin myotox sup | Ring1 derepress | esBAF Fgf4 qPCR | esBAF Bmi1 qPCR | A549 cytotox | HepG2 tox SP | HEK293 cytotox SP
Cc1ccn2c(CC(C)(C)C)c(-c3ccc(F)cc3)nc2c1 | x | 55* | 65* | -14 | 1.2 | 0.97 | 2.1 | -11 | 4 | -2
COc1ccc(-c2nc(C#N)c(NCCc3ccccc3)o2)cc1 | 66 | 19 | x | x | x | x | x | x | x | x
CN(C)S(=O)(=O)c1ccc(C(=O)Nc2ccc3c(c2)CCC3)cc1 | 47 | 22 | 75* | -4 | 1 | 0.94 | 1.7 | -2 | -43 | -14
C[C@@H]1CCCCO[C@H](CN(C)Cc2ccccc2)[C@@H](C)CN([C@H](C)CO)C(=O)c2cc(N(C)C)ccc2O1 | x | x | -4 | -6 | x | x | x | x | x | x
Cc1ccc(C2C(C(=O)c3cccs3)=C(O)C(=O)N2c2ccc(S(N)(=O)=O)cc2)cc1 (centres undefined) | 12 | -1 | x | x | x | x | x | x | x | x
Cc1ccc(NC(=O)Nc2ccc(F)c(Cl)c2)cc1 | 65 | 47* | 64* | -27 | 0.94 | 1.3 | 1.5 | -9 | -18 | -33
C[C@@H]1CN([C@H](C)CO)C(=O)c2cc(NC(=O)CCC(F)(F)F)ccc2O[C@@H](C)CCCCO[C@H]1CN(C)S(=O)(=O)c1cn(C)cn1 | x | x | 1 | 22 | x | x | x | x | x | x
O=C(Cc1cccs1)Nc1nc2c(s1)CCCC2 | 56 | 13 | 59* | -5 | 1 | 0.79* | 1.3 | -28 | 9 | -55*
COc1ccc(Cc2nc(-c3cccc(C)c3)no2)cc1 | 39 | -2 | 58* | 13 | 1 | 0.88 | 1.4 | -7 | -14 | -2
COc1cccc(NC(=O)N2CCN(c3cccc(C)c3C)CC2)c1 | x | 0 | 72* | 2 | 1.1 | 1 | 1.2 | -3 | 13 | -5
CO[C@H]1CN(C)C(=O)c2cc(NC(=O)C3CCC3)ccc2OC[C@@H](C)N(C(=O)CN(C)C)C[C@@H]1C | x | x | 0 | 7 | x | x | x | x | x | x
Nc1nc(SCc2ccccc2)c2ncn(C3CCCCC3)c2n1 | 39 | 9 | 85* | -1 | 0.99 | 0.78* | 1.5 | 1 | 21 | -10
C[C@@H]1CN([C@H](C)CO)C(=O)c2cccc(N(C)C)c2O[C@@H]1CN(C)C | x | x | 1 | 7 | x | x | x | x | x | x
CCCN(C)C[C@H]1OCCCC[C@@H](C)Oc2ccc(NS(=O)(=O)c3ccc(F)cc3)cc2C(=O)N([C@@H](C)CO)C[C@H]1C | x | x | 2 | 18 | x | x | x | x | x | x
N#Cc1ccc(C=NN2CCCCCC2)cc1 | 53 | 48* | 69* | -3 | 1.3 | u | 1.6 | -8 | -7 | -14
O=C(/C=N/NC(=O)c1ccc(Cl)cc1Cl)c1ccccc1 | 43 | 49* | 59* | -14 | 1.4 | 1.1 | 1.5 | -3 | -28 | -6
O=C(NCC[C@H]1CC[C@H](NC(=O)C2CCCC2)[C@@H](CO)O1)Nc1ccc(Cl)cc1 | x | x | 26 | -1 | x | x | x | x | x | x
CNC[C@@H]1Oc2ccc(NS(=O)(=O)c3ccccc3)cc2C(=O)N([C@@H](C)CO)C[C@H]1C | x | x | 1 | 5 | x | x | x | x | x | x
CCCCNC(=O)CCC(=O)Nc1ccc2nc(N3CCCCC3)cc(C)c2c1 | 62 | -1 | x | x | x | x | x | x | x | x
CC1CCCN(C(=O)CNC(=O)c2sc3ccccc3c2Cl)C1 (centres undefined) | 126* | 24 | 82* | -32 | 0.95 | 1 | 1.3 | 0 | 2 | -7
CC(=O)Nc1ccc(-c2nc3c(C)cccc3[nH]2)cc1 | x | 48* | 60* | 1 | 1.3 | 0.86 | 1.8 | -6 | -1 | -2
O=C(c1cccs1)N(C(=O)c1cccs1)c1ccc(Br)cn1 | 30 | 56* | 65* | -7 | 0.73 | 0.97 | 1.6 | -9 | -37 | -6
O=c1oc2c(CN3CCCCC3)c(O)ccc2cc1-c1nc2ccccc2[nH]1 | -4 | -1 | -4 | -5 | x | x | x | x | x | x
Cc1nnc(-c2ccccc2)[nH]c1=O | -4 | -3 | 2 | 2 | x | x | x | x | x | x
CC(C)NC(=O)N[C@@H]1CC[C@H](CCNC(=O)C2CCOCC2)O[C@@H]1CO | x | x | 0 | 1 | x | x | x | x | x | x
SMILES | MITF TRPM1 HTS | Wnt act | esBAF inh | Statin myotox sup | Ring1 derepress | esBAF Fgf4 qPCR | esBAF Bmi1 qPCR | A549 cytotox | HepG2 tox SP | HEK293 cytotox SP
O=C(Nc1ccc2oc(-c3ccccc3)nc2c1)c1cccs1 | 71 | x | 78* | -29 | 0.88 | u | 1.9 | -8 | -6 | -15
O=C(NNC(=O)c1ccc2ccccc2c1O)NC1CCCCC1 | -5 | 2 | 0 | 1 | x | x | x | x | x | x
Cc1cc(C)nc(NC(=O)CSc2nc3ccccc3s2)n1 | 42 | 0 | 31 | u | x | x | x | x | x | x
COc1ccc(C#Cc2cnc3c(c2)C(=O)N([C@H](C)CO)C[C@H](C)[C@H](CN(C)S(=O)(=O)c2ccc(C#N)cc2)O3)cc1OC | x | x | 7 | -101 | x | x | x | x | x | x
Cn1cnc(S(=O)(=O)N[C@H]2CC[C@H](CC(=O)Nc3ccccc3)O[C@H]2CO)c1 | x | x | -3 | 2 | x | x | x | x | x | x
CCCN1CCC(=O)N(CCSc2ccccc2)CC1 | 25 | 23 | 7 | 14 | x | x | x | x | x | x
NC(=O)C(=O)N/N=C1\CCc2ccccc21 | 29 | 33* | 48* | 5 | x | x | x | x | x | x
CO[C@H]1CN(C)C(=O)c2ccc(NS(=O)(=O)c3ccc(C)cc3)cc2OC[C@H](C)NC[C@H]1C | x | x | -6 | 3 | x | x | x | x | x | x
COc1cccc(S(=O)(=O)N[C@@H]2C=C[C@@H](CC(=O)NCc3ccc(Cl)cc3)O[C@@H]2CO)c1 | x | x | -1 | -1 | x | x | x | x | x | x
O=c1sc(N2CCN(c3ccc(F)cc3)CC2)nc2ccsc12 | x | 26 | 62* | -2 | 1.3 | 0.94 | 1.6 | 3 | -13 | -9
C[C@H](CO)N1C[C@H](C)[C@H](CN(C)S(=O)(=O)c2cn(C)cn2)Oc2ccc(NC(=O)Cc3cn(C)c4ccccc34)cc2C1=O | x | x | -5 | 10 | x | x | x | x | x | x
CCCN1[C@@H]2c3ccc(-c4ccccc4OC)c(=O)n3C[C@@H]2[C@@H](CO)[C@@H]1C(=O)N(C)C | x | x | 3 | -4 | x | x | x | x | x | x
COc1ccc(-c2csc(C(O)c3ccccc3)n2)cc1 (centres undefined) | x | -3 | 92* | 6 | 1.4 | u | 1.6 | -2 | 4 | -10
O=C(NC1CCCCC1)c1ccc2ccccc2c1O | x | 0 | 83* | -7 | 1.1 | 0.73* | 1.9 | -13 | 9 | -50*
COc1ccc(NC(=O)Nc2cc(C)ccc2F)cc1 | 101* | 29 | 123* | -39 | 0.91 | 0.93 | 1.6 | -19 | -34 | -25
CCOC(=O)c1cnc(SCC(=O)c2ccc(C)cc2)nc1N | 1 | 1 | 1 | -3 | x | x | x | x | x | x
CC(C)(C)C(=O)N1CCN(c2nc3ccc(Br)cc3s2)CC1 | 45 | 3 | 93* | -20 | 1.1 | 1 | 1.7 | -3 | 10 | -27
